Measured values from PubChem BioAssay.
Calls of active or inactive are those of the source. Unless noted, the rule behind the calls is not given here.

Experiments:
[1] = test system: Wnt5a (protein binding on small-molecule microarray); assay: Wnt5a binders on small-molecule microarray, primary screen, biophysical, 635/667 nm fluorescence (AID 1142); conditions: 635 nm fluorescence, higher = more signal;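 note: fluorescence read at 667 nm with signal to noise per printed feature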
[2] = cell viability in Huh7 cells, primary screen, cytotoxicity control for HCV replication inhibitor project, CellTiter-Glo luminescence, basal, 48 h (AID 1143); conditions: Huh7 HCV replicon, higher = more signal, called active from +8 up or from −8 down;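 note: Huh7 hepatoma cells carrying a hepatitis C replication reporter with no stimulus; test concentration not given here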
[3] = P. aeruginosa biofilm formation inhibitors, primary screen, PAO1 strain, BacTiter-Glo luminescence, LB-PBS (AID 1144); conditions: 12 h, higher = more signal
[4] = CREB reporter modulators without forskolin, primary screen, cell-based, PC12, CRE-LacZ reporter, unstimulated (AID 1145); conditions: no forskolin, luminescence, 4.5 h, higher = more signal, called active from +8 up or from −8 down
[5] = CREB reporter modulators under forskolin, primary screen, cell-based, PC12, CRE-LacZ reporter, forskolin-stimulated (AID 1146); conditions: luminescence, 4.5 h, higher = more signal, called active from +8 up or from −8 down;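 note: PC12 cells with 6xCRE LacZ reporter stimulated by forskolin 10 µM; beta-galactosidase reporter signal reflecting CREB driven transcription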
[6] = target: Streptavidin (Streptomyces avidinii) (UniProt P22629); assay: streptavidin binders on small-molecule microarray, primary screen, artefact control for SMM compound annotation, biophysical, 635/667 nm fluorescence (AID 1147); conditions: streptavidin binding, higher = more signal;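 note: signal reflects streptavidin binding to arrayed compounds as a control protein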
Streptavidin (Streptomyces avidinii), sequence (P22629 whole entry, looked up): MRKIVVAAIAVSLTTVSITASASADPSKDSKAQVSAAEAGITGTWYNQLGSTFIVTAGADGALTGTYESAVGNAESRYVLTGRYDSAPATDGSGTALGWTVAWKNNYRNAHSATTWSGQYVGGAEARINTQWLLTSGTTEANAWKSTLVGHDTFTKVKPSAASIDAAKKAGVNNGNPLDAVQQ

[7] = small-molecule binders of probe aInhba, primary screen, biochemical, small-molecule microarray, 635/667 nm fluorescence (AID 1148); conditions: higher = more signal;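 note: score merges 667nm spot fluorescence with signal-to-noise for antibody binding to printed compounds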
Torsin-1A (Homo sapiens) [8] = target: Torsin-1A (Homo sapiens) (UniProt O14656); assay: torsin A binders from cell lysate, primary screen, small-molecule microarray, wild-type, 635/667 nm (AID 1149); conditions: COS7 hTOR1A-WT lysate, 635 nm fluorescence, higher = more signal
Torsin-1A (Homo sapiens), sequence (O14656 whole entry, looked up): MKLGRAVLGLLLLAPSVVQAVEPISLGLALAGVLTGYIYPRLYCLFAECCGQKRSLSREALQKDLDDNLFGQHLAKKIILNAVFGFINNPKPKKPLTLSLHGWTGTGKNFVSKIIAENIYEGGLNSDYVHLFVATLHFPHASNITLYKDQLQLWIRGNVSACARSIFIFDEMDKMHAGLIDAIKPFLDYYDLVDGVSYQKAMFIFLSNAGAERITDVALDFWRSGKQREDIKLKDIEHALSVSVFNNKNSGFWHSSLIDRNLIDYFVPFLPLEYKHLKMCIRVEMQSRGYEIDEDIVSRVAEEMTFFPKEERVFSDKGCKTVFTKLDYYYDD

Torsin-1A (Homo sapiens) [9] = target: Torsin-1A (Homo sapiens) (UniProt O14656); assay: small-molecule binders of mutant TOR1A in lysate, primary screen, cell lysate, small-molecule microarray, COS7 lysate, 635/667 nm fluorescence (AID 1150); conditions: COS7 hTOR1A mutant lysate, 635 nm fluorescence, higher = more signal;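 note: score pools 667 nm emission and signal to noise measuring lysate protein binding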
[10] = test system: Sonic hedgehog protein (Shh); assay: small-molecule binders of Shh protein, primary screen, biochemical, small-molecule microarray, 635/667 nm fluorescence (AID 1151); conditions: small-molecule microarray binding, 635 nm fluorescence; higher = more signal;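 note: Shh protein binding to compounds spotted on small-molecule microarray slides; score combines spot fluorescence intensity with signal-to-noise across triplicate slides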
[11] = E. coli DRC41 culture turbidity changes, primary screen, E. coli filamentation inducer project, strain DRC41, OD650, 48 h (AID 1152);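 note: E. coli MC1000 strain DRC41 lacking acrAB efflux pump and sulA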; conditions: E. coli DRC41 (acrAB sulA), higher = more signal, called active from +8 up or from −8 down
[12] = small-molecule binders of probe aLefty1, primary screen, biochemical, small-molecule microarray, 635/667 nm fluorescence (AID 1153); conditions: higher = more signal;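 note: score merges spot fluorescence with signal-to-noise ratio from the scanned slide images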
[13] = PSAC antagonists in infected red cells, primary screen, cell-based, P. falciparum Indochina, OD700, 1 h (AID 1154); conditions: P. falciparum Indochina infected RBC osmotic lysis, higher = more signal, called active from +8 up or from −8 down
[14] = PSAC antagonists in infected red cells, primary screen, cell-based, P. falciparum Indochina, OD700, 2 h (AID 1155);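 note: lysis reports solute entry through the parasite surface anion channel PSAC; channel blockers reduce lysis of infected cells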; conditions: P. falciparum Indochina infected erythrocytes, osmotic lysis OD700; higher = more signal, called active from +8 up or from −8 down
[15] = osmotic lysis modulators in infected erythrocytes, primary screen, PSAC antagonist project, cell-based, P. falciparum Indochina, OD700, 3 h (AID 1156); conditions: higher = more signal, called active from +8 up or from −8 down
[16] = PSAC antagonists in infected red cells, primary screen, cell-based, P. falciparum Indochina, OD700, 18 h (AID 1157); conditions: P. falciparum Indochina infected erythrocytes, osmotic lysis OD700, 18 h; higher = more signal, called active from +8 up or from −8 down
[17] = modulators of S6 phosphorylation in cells, primary screen, cell-based, A549, cytoblot, luminescence, serum-stimulated (AID 1158); conditions: A549 phospho-S6 cytoblot, 5 h, higher = more signal;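 note: serum-stimulated A549 lung adenocarcinoma cells; signal is phosphorylated S6 detected by cytoblot immunostaining with HRP secondary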
[18] = target: NADPH oxidase 2 (Homo sapiens) (UniProt P04839); assay: NOX2-dependent H2O2 signal modulators, primary screen, NOX inhibitor project, cell-based, HEK293-NOX2, PMA-stimulated, Amplex Red fluorescence (AID 1159); conditions: 45 min, higher = more signal, called active from +8 up or from −8 down; note: test concentration not given here
NADPH oxidase 2 (Homo sapiens), sequence (P04839 whole entry, looked up): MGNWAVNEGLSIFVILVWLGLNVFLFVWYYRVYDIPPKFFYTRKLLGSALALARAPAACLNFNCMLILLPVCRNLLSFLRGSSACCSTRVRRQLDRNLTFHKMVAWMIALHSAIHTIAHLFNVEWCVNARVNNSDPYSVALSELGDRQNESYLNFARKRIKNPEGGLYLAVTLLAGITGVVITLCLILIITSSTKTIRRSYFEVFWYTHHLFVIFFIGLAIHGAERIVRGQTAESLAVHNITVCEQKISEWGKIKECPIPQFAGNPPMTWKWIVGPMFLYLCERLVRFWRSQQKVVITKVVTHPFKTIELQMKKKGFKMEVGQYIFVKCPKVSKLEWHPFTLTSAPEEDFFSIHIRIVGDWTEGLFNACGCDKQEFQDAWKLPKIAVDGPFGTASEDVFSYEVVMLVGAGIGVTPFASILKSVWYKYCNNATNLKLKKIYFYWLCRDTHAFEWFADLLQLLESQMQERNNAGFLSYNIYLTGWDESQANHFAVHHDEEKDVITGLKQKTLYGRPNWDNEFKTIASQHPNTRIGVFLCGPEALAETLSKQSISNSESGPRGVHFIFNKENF

[19] = target: NADPH oxidase 4 (Homo sapiens) (UniProt Q9NPH5); assay: NOX4-dependent H2O2 signal modulators, primary screen, NOX inhibitor project, cell-based, HEK293-NOX4, tetracycline-induced, Amplex Red fluorescence (AID 1160); conditions: 45 min, higher = more signal, called active from +8 up or from −8 down
NADPH oxidase 4 (Homo sapiens), sequence (Q9NPH5 whole entry, looked up): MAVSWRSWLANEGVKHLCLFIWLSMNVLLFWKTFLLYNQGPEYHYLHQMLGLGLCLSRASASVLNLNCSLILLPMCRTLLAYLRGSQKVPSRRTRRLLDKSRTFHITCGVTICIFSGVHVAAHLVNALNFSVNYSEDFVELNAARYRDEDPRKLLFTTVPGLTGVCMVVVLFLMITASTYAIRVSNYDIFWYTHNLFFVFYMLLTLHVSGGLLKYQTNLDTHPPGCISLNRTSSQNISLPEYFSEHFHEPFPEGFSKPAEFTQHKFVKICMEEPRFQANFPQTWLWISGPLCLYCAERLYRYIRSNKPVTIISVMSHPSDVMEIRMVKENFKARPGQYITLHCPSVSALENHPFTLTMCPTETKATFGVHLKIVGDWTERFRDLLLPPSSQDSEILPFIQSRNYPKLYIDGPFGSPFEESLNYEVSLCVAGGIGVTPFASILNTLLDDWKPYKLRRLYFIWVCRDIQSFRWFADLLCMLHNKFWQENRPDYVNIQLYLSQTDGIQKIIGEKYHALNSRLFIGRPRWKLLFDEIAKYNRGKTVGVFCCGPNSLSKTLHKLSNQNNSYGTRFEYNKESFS

[20] = target: NADPH oxidase 5 (Homo sapiens) (UniProt Q96PH1); assay: NOX5-dependent H2O2 signal modulators, primary screen, NOX inhibitor project, cell-based, HEK293-NOX5, Amplex Red fluorescence (AID 1161); conditions: HEK293-NOX5, ionomycin, 45 min, higher = more signal
NADPH oxidase 5 (Homo sapiens), sequence (Q96PH1 whole entry, looked up): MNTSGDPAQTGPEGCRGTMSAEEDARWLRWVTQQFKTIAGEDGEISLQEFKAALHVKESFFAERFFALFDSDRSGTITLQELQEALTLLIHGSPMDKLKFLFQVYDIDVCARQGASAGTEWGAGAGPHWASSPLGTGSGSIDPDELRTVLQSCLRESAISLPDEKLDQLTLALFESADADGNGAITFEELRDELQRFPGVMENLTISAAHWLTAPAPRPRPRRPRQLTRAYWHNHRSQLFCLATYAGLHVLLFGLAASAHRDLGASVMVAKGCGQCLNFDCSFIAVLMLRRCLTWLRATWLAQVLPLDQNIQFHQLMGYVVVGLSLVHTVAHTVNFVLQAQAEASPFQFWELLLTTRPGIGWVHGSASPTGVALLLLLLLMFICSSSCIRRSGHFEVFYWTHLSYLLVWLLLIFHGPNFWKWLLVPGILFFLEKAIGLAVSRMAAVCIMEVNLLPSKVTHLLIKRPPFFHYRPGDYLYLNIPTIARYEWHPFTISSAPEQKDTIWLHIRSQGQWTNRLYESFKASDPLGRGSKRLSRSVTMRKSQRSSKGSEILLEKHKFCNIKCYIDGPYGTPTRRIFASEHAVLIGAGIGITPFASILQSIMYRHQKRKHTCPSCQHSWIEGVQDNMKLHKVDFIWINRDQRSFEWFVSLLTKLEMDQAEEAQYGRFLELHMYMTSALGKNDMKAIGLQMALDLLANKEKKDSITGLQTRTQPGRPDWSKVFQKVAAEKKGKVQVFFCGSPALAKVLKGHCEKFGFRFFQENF

Compound	composite z-score [1]	z-score [2]	z-score [3]	z-score [4]	z-score [5]	composite z-score [6]	composite z-score [7]	composite z-score (Torsin-1A (Homo sapiens) [8])	composite z-score (Torsin-1A (Homo sapiens) [9])	composite z-score [10]	z-score [11]	composite z-score [12]	z-score [13]	z-score [14]	z-score [15]	z-score [16]	z-score [17]	z-score [18]	z-score [19]	z-score [20]
COC(=O)[C@@]1(Cc2ccccc2)[C@H]2c3cc(C(=O)N4CCCC4)n(CC4CC4)c3C[C@H]2CN1C(=O)c1ccccc1	0.918	-3.64 (inactive)	0.798 (inactive)	0.587 (inactive)	0.847 (inactive)	0.907	1.06	0.256	0.0577	-0.151	-1.47 (inactive)	1.54	1.15 (inactive)	0.194 (inactive)	1.68 (inactive)	0.69 (inactive)	0.222	-0.295 (inactive)	-2.68 (inactive)	-2.49
C=C(C)C1C(=C)CN([C@H](CO)c2ccccc2)C1=O (stereo not given in full)	-0.231	-0.677 (inactive)	-0.65 (inactive)	-0.141 (inactive)	0.176 (inactive)	-1.12	-0.103	-1.46	-0.821	1.28	-1.08 (inactive)	-0.285	0.391 (inactive)	0.497 (inactive)	0.711 (inactive)	-0.0396 (inactive)	-0.272	1.98 (inactive)	0.998 (inactive)	-0.846
O=C1O[C@@H](c2ccccc2)[C@@H](c2ccccc2)N2[C@@H](c3ccccc3OCCO)[C@]3(C(=O)Nc4ccc(C#CC5=CCCCC5)cc43)[C@@H](C(=O)Nc3nc4ccccc4s3)[C@H]12	0.799	-4.3 (inactive)	-1.15 (inactive)	-0.191 (inactive)	0.447 (inactive)	1.1	0.0516	-0.271	0.335	0.988	0.36 (inactive)	0.293	1.83 (inactive)	1.9 (inactive)	1.37 (inactive)	1.83 (inactive)	0.653	1.78 (inactive)	0.387 (inactive)	1.59
COC(=O)C(CC#Cc1ccc2c(c1)[C@]1(C(=O)N2)[C@H](c2ccc(O)cc2)N2[C@H](c3ccccc3)[C@H](c3ccccc3)OC(=O)[C@H]2[C@@H]1C(=O)Nc1nc2ccccc2s1)C(=O)OC	0.695	-2.01 (inactive)	-1.45 (inactive)	1.15 (inactive)	-0.5 (inactive)	0.458	0.373	1.41	1.21	1.62	1.25 (inactive)	0.506	1.11 (inactive)	-0.314 (inactive)	-0.0671 (inactive)	-1.84 (inactive)	2.08	2.11 (inactive)	0.604 (inactive)	2.21
COc1ccc(C(O)C2C=CC3C(=O)NC(=O)C3N2Nc2ccccn2)cc1 (stereo not given)	0.273	1.06 (inactive)	-0.727 (inactive)	-0.329 (inactive)	-0.239 (inactive)	-0.0335	0.0659	0.21	0.353	0.3	-0.416 (inactive)	0.0622	0.539 (inactive)	0.874 (inactive)	-0.079 (inactive)	0.778 (inactive)	-0.449	-0.755 (inactive)	-2.56 (inactive)	-1.99
COC(=O)[C@@]1(Cc2ccc(F)cc2)[C@H]2c3cc(C(=O)N4CCCC4)n(Cc4cc(C)n(C)n4)c3C[C@H]2CN1C(=O)c1ccccc1	0.639	-2 (inactive)	-0.132 (inactive)	0.583 (inactive)	0.989 (inactive)	1.65	0.32	0.0304	1.04	-1.06	-0.859 (inactive)	0.291	2.02 (inactive)	0.0953 (inactive)	0.424 (inactive)	0.742 (inactive)	-0.301	1.16 (inactive)	0.368 (inactive)	-0.196
COCCOC(=O)N1C(=O)[C@@]2(c3cc(C#CC4=CCCCC4)ccc31)[C@H](C(N)=O)[C@H]1C(=O)O[C@H](c3ccccc3)[C@H](c3ccccc3)N1[C@@H]2c1ccc(OCCO)cc1	0.14	-4.37 (inactive)	-1.72 (inactive)	-0.195 (inactive)	-0.327 (inactive)	-0.602	-0.406	0.394	0.644	1.02	0.102 (inactive)	-0.273	6.77 (inactive)	3.03 (inactive)	2.5 (inactive)	1.96 (inactive)	0.375	1.54 (inactive)	1.41 (inactive)	1.96
C[N+](C)(C)CCCC[C@@H]1NC(=O)[C@@H]2C[C@H](C(=O)NCCCCCN)[C@H](c3cccc(OCCO)c3)N2C1=O	-0.0878	0.288 (inactive)	-0.165 (inactive)	0.7 (inactive)	0.508 (inactive)	1.19	-0.117	0.345	-0.149	-0.125	-0.272 (inactive)	-0.0412	1.85 (inactive)	0.508 (inactive)	0.214 (inactive)	0.129 (inactive)	-0.0726	0.79 (inactive)	0.289 (inactive)	1.54
